Test results from PubChem BioAssay (Tox21).
The source made the active and inactive calls. Calls come from the whole dose curve; as a rule, active = well fitted curve in the direction sought with a large enough effect in the repeat runs; inconclusive = weak or mixed curves; inactive = flat fitted curve, though single readings scatter.

assay: qHTS assay to test for compound auto fluorescence at 535 nm (green) in HepG2 cells (AID 720675); conditions: green autofluorescence 485/535 nm, 1 h; series mostly up to 91.3 µM
Text: National Center for Advancing Translational Sciences [NCATS]
NIH Chemical Genomics Center [NCGC]
U.S. Environmental Protection Agency [EPA]
National Institutes of Environmental Health Sciences [NIEHS]
National Toxicology Program [NTP]
U.S. Food and Drug Administration [FDA]
Compound auto fluorescence often interferes with screening of the compound library against various biological targets and signaling pathways. Some of these compounds may have fluorophoric properties. Such properties may interfere with the assay outputs resulting in false positives and/or negatives. To decrease such complications and ensure the compound activities are relevant in terms of biological response, the Tox21 10K compound library was screened for auto fluorescence.
From the fluorophores used as reporter signals in our screening assays, the auto fluorescence equivalencies of compounds against three fluorophores have been evaluated: Triamterene, Fluorescein and Rose Bengal sodium for blue, green and red fluorescence, respectively. The fluorescence intensities were measured using Excitation/Emission wavelengths at 405/460nm, 485/535nm and 540/590nm for blue, green and red labels, respectively. This assay includes the green fluorescence data.
Tox21 Assay Protocol Summary:
2,000 HepG2 cells in 5 uL of culture medium (MEM containing 10% FBS) per well were dispensed into black wall/clear bottom 1536-well plates using a Multidrop Combi Dispenser (ThermoFisher Scientific, Waltham, MA). The assay plates were incubated overnight at 37 C to allow cell attachment to the well bottom, followed by the transfer of 23 nL compound or DMSO vehicle by a pintool work station (Kalypsys , San Diego, CA). After the assay plates were incubated for 1 hr at 37 C and 5% CO2, fluorescence intensities in the assay plates were measured by an Envision (PerkinElmer, Shelton, CT) plate reader using three labels for measuring blue, green and red fluorescence at […] 460, 535 and 590 nm respectively.
% is set by controls: 0 for no effect and ±100 for the full control effect.

Q: Which outcome does the source give for `COc1ccc(-c2cc(C(F)F)nn2-c2ccc(S(N)(=O)=O)cc2)cc1F` here?
A: inactive

Q: For `O=C(O)CCS`, which outcome is on record?
A: inactive

Q: For `CCC(C)(C)C(=O)O`, which outcome is on record?
A: inactive

Q: Which outcome does the source give for `CCOC(=O)c1c(N)sc2c1CCN(Cc1ccccc1)C2` here?
A: inactive

Q: Which outcome does the source give for `O=S(=O)(O)CO` here?
A: inactive

Q: Which outcome does the source give for `CC(C)COC(=O)c1ccc(O)cc1` here?
A: inactive

Q: With `CCCCCC` as the compound, how does the outcome read?
A: inactive

Q: With `COC1CCC=CO1` (stereo not given) as the compound, how does the outcome read?
A: inactive

Q: For `CC(C)(O)CCc1ccccc1`, which outcome is on record?
A: inactive

Q: Which fluorescence, % of fluorescein control does the source give for `O=C(O)CCC(=O)c1ccc(-c2ccccc2)cc1` here?
A: 0.0165% [at 18.6 µM] (inactive)

Q: For `C=CC(=O)O`, which outcome is on record?
A: inactive

Q: With `CCCCCc1ccco1` as the compound, how does the outcome read?
A: inactive

Q: With `CC(C)(C)C1(CCc2ccc(Cl)cc2)CO1` (stereo not given) as the compound, how does the outcome read?
A: inactive

Q: With `CCN(CC)C(=O)/C(C#N)=C/c1cc(O)c(O)c([N+](=O)[O-])c1` as the compound, how does the outcome read?
A: inactive

Q: For `CC(=O)OCC(C)C`, which outcome is on record?
A: inactive

Q: With `C1CCCCC1` as the compound, how does the outcome read?
A: inactive

Q: With `Nc1nc(-c2ccc([N+](=O)[O-])cc2)cs1` as the compound, how does the outcome read?
A: inactive

Q: With `C[C@H](CS)C(=O)N1CCC[C@H]1C(=O)O` as the compound, how does the outcome read?
A: inactive

Q: For `CNS(=O)(=O)c1cc(C(=O)N2CCC(CCN3C4CCC3CC(n3c(C)nc5ccccc53)C4)(c3cccc(F)c3)CC2)c(Cl)cc1F` (stereo not given), which outcome is on record?
A: inactive

Q: Which outcome does the source give for `CC(=O)NNC(C)=O` here?
A: inactive

Q: For `O=C(Nc1ccc(C(=O)O)c(O)c1)c1ccccc1`, which outcome is on record?
A: inactive

Q: Which outcome does the source give for `O=C(O)c1cc(Cl)cc(Cl)c1O` here?
A: inactive

Q: With `CC1=C2[C@@H]([C@H](C)CC[C@H]2/C=C(\C)C(=O)O)[C@H](O)C1` as the compound, how does the outcome read?
A: inactive

Q: Which outcome does the source give for `CNC1CCCN(c2c(F)cc3c(=O)c(C(=O)O)cn(C4CC4)c3c2OC)C1` (stereo not given) here?
A: inactive

Q: Which outcome does the source give for `O=C(Oc1ccccc1)c1ccc2ccccc2c1O` here?
A: inactive

Q: For `CC[C@@H](CO)NCCN[C@@H](CC)CO`, which fluorescence, % of fluorescein control is on record?
A: 0.0308% [at 18.6 µM] (inactive)

Q: For `O=C(O)CNC(=O)c1ccccc1I`, which outcome is on record?
A: inactive

Q: For `O=NN(CCCl)C(=O)NCCCl`, which outcome is on record?
A: inactive

Q: With `CCCOC(=O)c1c(Cl)c(Cl)c(Cl)c(Cl)c1C(=O)OCCC` as the compound, how does the outcome read?
A: inactive

Q: For `O=c1[nH][nH]c(=O)c2cc([N+](=O)[O-])ccc12`, which outcome is on record?
A: inactive

Q: For `CC(C)(C)CCCCCCOC(=O)c1ccccc1C(=O)OCCCCCCC(C)(C)C`, which outcome is on record?
A: inactive

Q: For `CC(C)OC(=O)c1ccccc1C(=O)OC(C)C`, which outcome is on record?
A: inactive

Q: For `CC(=O)OCCC(C)CC(C)(C)C` (stereo not given), which outcome is on record?
A: inactive

Q: With `COc1ccc(-n2nc(C(F)F)cc2-c2ccc(S(C)=O)cc2)cc1` (stereo not given) as the compound, how does the outcome read?
A: inactive

Q: Which outcome does the source give for `CCN(CC)CCOc1ccccc1C(=O)CCc1ccccc1` here?
A: inactive

Q: Which outcome does the source give for `CCCCCCCCCCCCCC(=O)OCC(O)CO` (stereo not given) here?
A: inactive

Q: For `[Cl][Nd]([Cl])[Cl]`, which outcome is on record?
A: inactive

Q: With `CC(CO)(CO)C(=O)O` as the compound, how does the outcome read?
A: inactive

Q: With `CCCCCCCCCCCSCC(=O)O` as the compound, how does the outcome read?
A: inactive

Q: Which outcome does the source give for `COC(=O)CC(C(C)=O)C(=O)OC` (stereo not given) here?
A: inactive
